# Counter-ions that a name gives are not always drawn.
# Legend:
# Experiment in all cases: thermal shift delta Tm vs DMSO control; higher = stronger stabilization (binding)
# Conditions in all cases: 12.5 µM; protein concentration 2 µM
# LOC_OS04G57630-cb004 = test system: LOC_OS04G57630-cb004
# In short: (§1)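 Heating from 25°C to 95°C at 0.05°C/s, fluorescence was recorded for 19.5 μl wells of 2 μM E. coli-expressed, purified rice kinase domain in 100 mM potassium phosphate pH 7.5, 150 mM NaCl, 10% glycerol and 5 × SYPRO Orange with compound in DMSO. Boltzmann fits gave melting temperatures for this differential scanning fluorimetry assay. The shift reported is the mean of three replicates against the DMSO-only protein.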
# LOC_OS05G07850-cb002 = test system: LOC_OS05G07850-cb002
# In short: as §1
# LOC_OS05G16824-cb004 = test system: LOC_OS05G16824-cb004
# In short: as §1
# LOC_OS05G28520-cb001 = test system: LOC_OS05G28520-cb001
# In short: as §1
# LOC_OS05G30820-cb001 = test system: LOC_OS05G30820-cb001
# In short: as §1
# LOC_OS05G43570-cb004 = test system: LOC_OS05G43570-cb004
# In short: as §1
# LOC_OS06G16330-cb003 = test system: LOC_OS06G16330-cb003
# In short: as §1
# LOC_OS06G22820-cb001 = test system: T1, LOC_OS06G22820-cb001
# T1 sequence (whole entry): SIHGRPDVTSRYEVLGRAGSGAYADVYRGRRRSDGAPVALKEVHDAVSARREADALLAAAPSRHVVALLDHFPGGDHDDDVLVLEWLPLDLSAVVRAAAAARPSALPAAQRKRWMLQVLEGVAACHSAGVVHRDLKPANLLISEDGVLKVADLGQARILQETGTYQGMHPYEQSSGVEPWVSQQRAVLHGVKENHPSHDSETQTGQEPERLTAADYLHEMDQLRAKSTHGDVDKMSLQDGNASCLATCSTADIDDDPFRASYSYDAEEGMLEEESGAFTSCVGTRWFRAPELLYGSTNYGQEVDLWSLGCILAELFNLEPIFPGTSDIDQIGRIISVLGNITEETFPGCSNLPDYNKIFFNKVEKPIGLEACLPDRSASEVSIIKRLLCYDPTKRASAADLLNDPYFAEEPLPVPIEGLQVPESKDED
# In short: as §1
# LOC_OS07G06570-cb004 = test system: LOC_OS07G06570-cb004
# In short: as §1
# LOC_OS07G07230-cb001 = test system: LOC_OS07G07230-cb001
# In short: as §1
# 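Further: purified Escherichia coli-expressed rice kinase domain construct.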
# Chain of LOC_OS06G16330-cb003 (as listed by the source): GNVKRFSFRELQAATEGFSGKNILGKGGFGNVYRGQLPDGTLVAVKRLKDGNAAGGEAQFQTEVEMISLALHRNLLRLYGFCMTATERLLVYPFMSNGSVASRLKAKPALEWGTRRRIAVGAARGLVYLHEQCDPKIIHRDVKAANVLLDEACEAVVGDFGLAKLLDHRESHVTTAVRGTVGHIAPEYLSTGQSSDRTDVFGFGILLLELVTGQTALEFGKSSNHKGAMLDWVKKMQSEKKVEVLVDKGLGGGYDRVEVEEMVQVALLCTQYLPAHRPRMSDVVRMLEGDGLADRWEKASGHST
SMILES,thermal shift delta Tm (LOC_OS04G57630-cb004) [°C],thermal shift delta Tm (LOC_OS05G07850-cb002) [°C],thermal shift delta Tm (LOC_OS05G16824-cb004) [°C],thermal shift delta Tm (LOC_OS05G28520-cb001) [°C],thermal shift delta Tm (LOC_OS05G30820-cb001) [°C],thermal shift delta Tm (LOC_OS05G43570-cb004) [°C],thermal shift delta Tm (LOC_OS06G16330-cb003) [°C],thermal shift delta Tm (LOC_OS06G22820-cb001) [°C],thermal shift delta Tm (LOC_OS07G06570-cb004) [°C],thermal shift delta Tm (LOC_OS07G07230-cb001) [°C]
COc1ccccc1-c1cc(Nc2cccc(CS(N)(=O)=O)c2)ncn1,0.35,5.65,3.26,0.95,0.39,0.37,4.76,0.66,0.36,-0.22
CN(C)Cc1cccc(N/C(=C2\C(=O)Nc3cc(C(N)=O)ccc32)c2ccccc2)c1,0.27,5.34,2.95,0.22,0.46,0.7,0.53,0.79,1.03,0.16
CCN1CCN(Cc2ccc(C(=O)Nc3ccc(C)c(Oc4ccc5c(c4)CC(=O)N5)c3)cc2C(F)(F)F)CC1,0.33,-0.13,2.03,0.4,0.41,0.42,0.43,0.56,0.16,0.28
Cc1cc(O)c(-c2ccc([C@@H](C)CN)cc2)c2c1[nH]c(=O)c1sccc12 [OTS514 hydrochloride],0.19,5,-0.88,0.49,0.55,0.45,1.74,0.65,1.65,0.6
Cc1cc(CN2CCN(c3c(Br)cnc4nc(-c5ccc(N6CCN(C)CC6)cc5)[nH]c34)CC2)no1,1.11,8.75,3.92,1.16,0.38,0.18,5.31,0.11,1.11,1.28
CNC(=O)c1ccccc1Sc1ccc2c(/C=C/c3ccccn3)n[nH]c2c1 [Axitinib],0.24,5.45,0.17,-0.35,0.45,0.48,2.75,0.73,1.05,0.76
CCc1nc(-c2cccc(C)c2)c(-c2ccnc(NC(=O)c3ccccc3)c2)s1,0.17,4.1,-0.96,0.55,0.63,-0.08,0.66,0.77,1.16,-0.21
CC#CC(=O)N1CC[C@@H](n2c(=O)n(-c3ccc(Oc4ccccc4)cc3)c3c(N)ncnc32)C1 [ONO-4059 (GS-4059) hydrochloride],0.32,-0.32,-5.29,0.56,0.41,0.2,-0.41,0.35,0.52,0.73
N[C@@H]1CCCN(c2c(/C=C3\SC(=O)NC3=O)cccc2-c2ccccc2)C1,0.42,2.29,-1.84,0.64,0.34,-0.01,-0.21,0.41,1.48,0.3
Cc1cnc(Nc2ccc(OCCN3CCCC3)cc2)nc1Nc1cccc(S(=O)(=O)NC(C)(C)C)c1,1.75,8.73,6.93,0.76,0.92,0.64,4.38,0.29,0.27,0.07
O=C1NC(=O)/C(=C/c2ccc3c(c2)OC(F)(F)O3)S1,0.83,0.16,-1.22,0.96,0.8,0.74,0.37,0.72,0.31,0.11
COc1ccc(-c2cc3nccn3c(Nc3ncccc3C(N)=O)n2)cc1OC,1.09,10.1,-0.07,0.66,0.59,0.69,4.18,0.82,0.73,0.38
CCCCNc1ncc(C(=O)NCc2ccc(-n3ccnc3)cc2)c(NC2CCC(O)CC2)n1 (stereo not given),3.08,11,8.45,0.43,1,0.57,11.2,0.49,1.44,0.57
CCc1cnn2c(NCc3ccc[n+]([O-])c3)cc(N3CCCC[C@H]3CCO)nc12,-0.16,2,-0.11,0.17,0.37,0.19,-0.11,0.41,0.51,0.3
C[C@@H](Oc1cc(-n2cnc3ccc(CN4CCN(C)CC4)cc32)sc1C(N)=O)c1ccccc1C(F)(F)F,1.23,2.4,-4.79,-0.16,0.61,0.21,2.19,0.97,1.02,0.47
CO[C@H]1C[C@@H]2CC[C@@H](C)[C@@](O)(O2)C(=O)C(=O)N2CCCC[C@H]2C(=O)O[C@H]([C@H](C)C[C@@H]2CC[C@@H](O)[C@H](OC)C2)CC(=O)[C@H](C)/C=C(\C)[C@@H](O)[C@@H](OC)C(=O)[C@H](C)C[C@H](C)/C=C/C=C/C=C/1C [Rapamycin (Sirolimus)],-0.27,0.51,-0.52,0.16,0.5,0.84,-0.23,0.98,1.23,0.34
C=CC(=O)Nc1ccc2ncnc(Nc3cccc(Br)c3)c2c1,0.39,0.86,-2.41,-0.05,0.56,0.31,-0.95,0.64,0.91,0.32
